The values below come from PubChem BioAssay (NCI).

Assay in all cases: NCI-60 one-dose screen, 48 h (100 = growth as untreated, 0 = no growth, -100 = all killed)
Holding throughout (conditions): 10 µM unless noted

Experiment [1] has as its system T-47D breast.
Experiment [2] has as its system BT-549 breast.
In experiment [3] the test system is MDA-MB-435 melanoma.
Experiment [4] relates to SW-620 colon.
Experiment [5] deals with MCF7 breast.
Experiment [6] relates to HCT-116 colon.
Experiment [7] relates to HCC-2998 colon.
Experiment [8] concerns KM12 colon.

The panel holds about 83,000 compounds, 20% with a hit somewhere; the sample as a whole holds those more often.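 Compound tested at a single concentration for 48 hours in 96-well plates; a percent growth value below 10 was scored as active.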 Unmarked numbers belong to inactive results. The source made the active and inactive calls.

Take `Cc1ccc(-c2cc(-c3ccc(C)cc3)nc(NCCNc3ccnc4cc(Cl)ccc34)n2)cc1`: the growth in experiment [1] was -69.2% (active); in experiment [2], 57.7%; in experiment [3] it was -76.4% (active); in experiment [4], -64.9% (active); in experiment [5], -77.3% (active); in experiment [6], -84.5% (active). Also, the growth in experiment [7] was -80.2% (active); in experiment [8], -73% (active).

Regarding `C=C(C)[C@@H]1CC[C@]2(C)[C@H](C(=O)C=C3[C@@H]4C[C@](C)(C(=O)N5CCN(C)CC5)CC[C@]4(C)CC[C@]32C)[C@@]1(C)CCC#N`, the growth in experiment [1] was -40.5% [100 µM] (active); in experiment [2], -73.3% [100 µM] (active); in experiment [3], -81% [100 µM] (active); in experiment [4] it was -80% [100 µM] (active); in experiment [5], -71.1% [100 µM] (active); in experiment [6], -70.7% [100 µM] (active). The values for the growth in experiment [7] and in experiment [8] were -94% [100 µM] (active) and -80.2% [100 µM] (active), respectively.

Consider `CCN(CC)c1ccc2cc(C(Nc3ccc(C)cc3)c3nnnn3C(C)(C)C)c(=O)oc2c1` (centres undefined), for which the growth is 71.1% in experiment [1]; 89.1% in experiment [2]; 97.5% in experiment [3]; 102% in experiment [4]; 81.4% in experiment [5]; 87.9% in experiment [6]. The growth was 107% in experiment [7] and 103% in experiment [8].

`NC(=O)c1c(NC(=O)COC(=O)Cc2ccccc2F)sc2c1CCC2`: the growth in experiment [1] was 88.8%; in experiment [2] it was 106%; in experiment [3], 105%; in experiment [4], 97.4%; in experiment [5] it was 88.8%; in experiment [6], 114%. In addition, the growth in experiment [7] was 114%; in experiment [8], 105%.

Take `C#C[C@]1(O)CC[C@H]2[C@@H]3CC=C4c5nc(Nc6ccccc6[N+](=O)[O-])sc5CC[C@]4(C)[C@H]3CC[C@@]21C`: the growth in experiment [1] was 41.3%; in experiment [2], 34%; in experiment [3], 66.1%; in experiment [4], 76%; in experiment [5] it was 56.9%; in experiment [6], 45.7%. Further, the growth was 61.1% in experiment [7] and 54.1% in experiment [8].

As to `Cc1cc(NN=C(c2ccc(O)cc2)c2ccc(O)cc2)c([N+](=O)[O-])cc1[N+](=O)[O-]`, the growth is 33.1% in experiment [1]; 90.8% in experiment [2]; 47.5% in experiment [3]; 71.4% in experiment [4]; 32% in experiment [5]; 28.6% in experiment [6]. The growth in experiment [7] was 61.9%; in experiment [8] it was 37.7%.

For `NC(=O)CC1C=CCC1` (centres undefined), the growth in experiment [1] was 106%; in experiment [2] it was 90.1%; in experiment [3] it was 102%; in experiment [4], 97.3%; in experiment [5] it was 92.1%; in experiment [6], 105%. Moreover, the figures for the growth in experiment [7] and in experiment [8] were 101% and 102%, respectively.

For `O=C(NCc1ccccc1)C(Cl)Cl`, the growth was 102% in experiment [1]; 122% in experiment [2]; 103% in experiment [3]; 107% in experiment [4]; 90.1% in experiment [5]; 108% in experiment [6]. Also, the growth in experiment [7] is 107%; in experiment [8], 101%.

In the case of `CC(C)(C)c1cc(C(=O)Nc2ccc(C(=O)NCCN)cc2)cc(C(C)(C)C)c1`, the growth was 27.3% in experiment [1]; 87.6% in experiment [2]; -49.5% (active) in experiment [3]; 1.34% (active) in experiment [4]; 3.31% (active) in experiment [5]; 12.8% in experiment [6]. Moreover, the growth in experiment [7] was 1.78% (active); in experiment [8], 12.9%.

Consider `COc1c(C(C)=O)c(OCCCCOc2c(C(C)=O)c(OC)c3ccoc3c2OC)c(OC)c2occc12`, for which the growth in experiment [1] was 23%; in experiment [2], 98.8%; in experiment [3], 57.9%; in experiment [4], 93.4%; in experiment [5], 64.4%; in experiment [6], 78%. Moreover, the growth in experiment [7] is 76.7%; in experiment [8], 50.4%.

For `CCCCOC(=O)c1c(C)[nH]c(/C=C2\N=C(c3ccc[nH]3)C=C2OC)c1C`, the growth was -46.1% (active) in experiment [1]; 14.9% in experiment [2]; -51.1% (active) in experiment [3]; 11.6% in experiment [4]; -44.2% (active) in experiment [5]; -76.1% (active) in experiment [6]. Also, the growth in experiment [7] is -28.1% (active); in experiment [8], -5.76% (active).

Consider `COc1cc(C)cc2oc3oc(=O)c(-c4nc5ccccc5s4)cc3c(=O)c12`, for which the growth in experiment [1] was 91.2%; in experiment [2], 92.7%; in experiment [3] it was 95.3%; in experiment [4], 83.9%; in experiment [5], 84.7%; in experiment [6] it was 93.4%. Moreover, the growth is 109% in experiment [7] and 93.1% in experiment [8].

On to `O=C1COCCN1c1ccc(Nc2nc(Cl)nc(N3CCOCC3)n2)cc1`, for which the growth in experiment [1] was 88.5%; in experiment [2] it was 97.1%; in experiment [3], 99.5%; in experiment [4], 105%; in experiment [5], 85.5%; in experiment [6] it was 101%. Besides, the results for the growth in experiment [7] and in experiment [8] were 89.1% and 93.8%, respectively.

For the compound `COc1cc2c(cc1OCCCN1CCN(CCCOc3cc4c(cc3OC)C(=O)N3C[C@H](F)C[C@H]3C=N4)CC1)N=C[C@@H]1C[C@@H](F)CN1C2=O`, the growth in experiment [1] was 13.4%; in experiment [2] it was -68.5% (active); in experiment [3], -24.9% (active); in experiment [4], -19.1% (active); in experiment [5], 6.75% (active); in experiment [6], 8.44% (active). For the same compound, the results for the growth in experiment [7] and in experiment [8] were -13.1% (active) and -20% (active), respectively.

Turning to `C#C[C@]1(O)CC[C@H]2[C@@H]3CC=C4c5nc(Nc6ccc(OC)cc6OC)sc5CC[C@]4(C)[C@H]3CC[C@@]21C`, the growth in experiment [1] is 22.3%; in experiment [2], -16.7% (active); in experiment [3] it was -4.22% (active); in experiment [4] it was -12.8% (active); in experiment [5], 4.51% (active); in experiment [6], -21.1% (active). In addition, the growth is 29.8% in experiment [7] and -50.4% (active) in experiment [8].

On to `COc1ccc2nc3c(cc2c1)C(=O)CC(C(F)(F)F)C3` (centres undefined), for which the growth is 41.1% in experiment [1]; 61% in experiment [2]; -47.7% (active) in experiment [3]; 41.5% in experiment [4]; 83.1% in experiment [5]; 11.9% in experiment [6]. For the same compound, the growth in experiment [7] was 84%; in experiment [8], 11.6%.

For `C=C(C)[C@@H]1CC[C@]2(COC(=O)c3ccccc3C(=O)O)CC[C@]3(C)[C@H](CC[C@@H]4[C@@]5(C)CC[C@H](OC(=O)c6ccccc6C(=O)O)C(C)(C)[C@@H]5CC[C@]43C)[C@@H]12`, the growth in experiment [1] is 39.6% [100 µM]; in experiment [2], 28.1% [100 µM]; in experiment [3], 30.8% [100 µM]; in experiment [4] it was 41.7% [100 µM]; in experiment [5] it was 48.6% [100 µM]; in experiment [6], 21.3% [100 µM]. For the same compound, the figures for the growth in experiment [7] and in experiment [8] were 4.42% [100 µM] (active) and 11.8% [100 µM], respectively.

As to `COc1ncnc2c(-c3ccccc3)cn(COCc3ccccc3)c12`, the growth was 14% in experiment [1]; 36.6% in experiment [2]; 29.7% in experiment [3]; 67.4% in experiment [4]; 48.1% in experiment [5]; 41.7% in experiment [6]. The growth was 70% in experiment [7] and 42.5% in experiment [8].

In the case of `CCOC(=O)c1c[nH]c2cc(OCC3CC3)c(OCC3CC3)cc2c1=O`, the growth is 109% in experiment [1]; 113% in experiment [2]; 107% in experiment [3]; 100% in experiment [4]; 104% in experiment [5]; 111% in experiment [6]. Also, the growth was 107% in experiment [7] and 95.7% in experiment [8].

On to `CC(C)=CCC[C@](C)(O)[C@H]1CC[C@]2(C)[C@@H]1CC[C@@H]1[C@@]3(C)CC[C@H](OC(=O)CCC(=O)O)C(C)(C)[C@@H]3CC[C@]12C`, for which the growth in experiment [1] is 25.7% [100 µM]; in experiment [2] it was 25.5% [100 µM]; in experiment [3], 6.66% [100 µM] (active); in experiment [4], 12.1% [100 µM]; in experiment [5], 15.8% [100 µM]; in experiment [6], 9.66% [100 µM] (active). Besides, the growth in experiment [7] was 20.5% [100 µM]; in experiment [8], -19% [100 µM] (active).

Take `O=S(=O)(c1ccc(N/N=C\c2ccccc2Cl)cc1)c1ccc(N/N=C/c2ccccc2Cl)cc1`: the growth in experiment [1] was 76.3%; in experiment [2] it was 78.6%; in experiment [3] it was 86.9%; in experiment [4], 87.6%; in experiment [5], 68%; in experiment [6] it was 80.8%. The growth in experiment [7] is 103%; in experiment [8] it was 69.9%.

For the compound `Nc1nnc(CSc2nnc3n(Cc4ccccc4)c(=O)c4c5c(sc4n23)CCCC5)s1`, the growth is 74% in experiment [1]; 117% in experiment [2]; 106% in experiment [3]; 110% in experiment [4]; -30.9% (active) in experiment [5]; 89.5% in experiment [6]. The growth in experiment [7] was 105%; in experiment [8] it was 121%.

Turning to `C[n+]1c(-c2ccccc2)c2cc(N)ccc2c2ccccc21`, the growth was 11.9% in experiment [1]; 0.585% (active) in experiment [2]; 31.5% in experiment [3]; 40.5% in experiment [4]; 13% in experiment [5]; 30.4% in experiment [6]. For the same compound, the growth in experiment [7] is 40.5%; in experiment [8], 19.1%.

Regarding `COc1cc(C)cc2oc3oc(=O)c(C(=O)c4cc5cc(Br)ccc5o4)cc3c(=O)c12`, the growth in experiment [1] is 107%; in experiment [2], 100%; in experiment [3], 104%; in experiment [4] it was 101%; in experiment [5] it was 101%; in experiment [6], 99.7%. The growth in experiment [7] is 110%; in experiment [8], 107%.

Take `COc1cc(OC)c(/C=C/C(=O)c2c(N)cc(OC)cc2OC)c(OC)c1`: the growth was 49.9% in experiment [1]; 19.3% in experiment [2]; -27.3% (active) in experiment [3]; 15% in experiment [4]; 25% in experiment [5]; 14.8% in experiment [6]. Besides, the growth in experiment [7] was 29.4%; in experiment [8], 11.5%.

Regarding `Cc1ccc(-c2cn(C/C=C3\C=CN(S(=O)(=O)c4ccccc4)CC3)nn2)cc1`, the growth in experiment [1] was 78.3%; in experiment [2] it was 96.1%; in experiment [3], 101%; in experiment [4], 102%; in experiment [5], 90.3%; in experiment [6] it was 98%. The growth in experiment [7] is 109%; in experiment [8], 101%.

On to `CC(=O)OC[C@]12CC[C@@H](C(=O)CBr)[C@@H]1[C@H]1CC[C@@H]3[C@@]4(C)CCCNC(C)(C)[C@@H]4CC[C@@]3(C)[C@]1(C)CC2`, for which the growth in experiment [1] was -69.9% [100 µM] (active); in experiment [2], -62% [100 µM] (active); in experiment [3] it was -87.9% [100 µM] (active); in experiment [4], -58% [100 µM] (active); in experiment [5] it was -54.3% [100 µM] (active); in experiment [6] it was -71.2% [100 µM] (active). Further, the growth was -83.3% [100 µM] (active) in experiment [7] and -78.2% [100 µM] (active) in experiment [8].

`CCCN1CC(c2ccc(OC)c(OC)c2)=C(c2cn(C(=O)OCC)c3ccccc23)C1=O`: the growth in experiment [1] is 36.5%; in experiment [2] it was 58.6%; in experiment [3], -10.5% (active); in experiment [4], 31.5%; in experiment [5], 20.4%; in experiment [6], 21%. In addition, the growth in experiment [7] was 78.3%; in experiment [8], 32.3%.
